Assay results as given in PubChem BioAssay (EPA / NIEHS).
Results filed as inconclusive are left out. The source made the active and inactive calls. The calls were made as follows: active = hit-call score of the fitted dose curve at least 0.9, where 1 is the maximum; inconclusive = response in the unintended direction; inactive = score below 0.9.

Each compound was assayed against human Neuropeptide Receptor Y1 (NPY1), NPY1R (gene 4886) (UniProt P25929) (assay: NVS_GPCR_hNPY1: NovaScreen (NVS) G Protein-Coupled Receptor Assay for human Neuropeptide Receptor Y1 (NPY1) (AID 2283276)).
Summary of the method: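 Displacement of specific radioligand from NPY1 receptor of SK-N-MC origin, read by filtration and scintillation after 1 h. Compounds first tested at 25 uM in duplicate, then actives in concentration series; signal loss relative to DMSO.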

Chain of human Neuropeptide Receptor Y1 (NPY1), NPY1R (gene 4886) (P25929 whole entry, looked up): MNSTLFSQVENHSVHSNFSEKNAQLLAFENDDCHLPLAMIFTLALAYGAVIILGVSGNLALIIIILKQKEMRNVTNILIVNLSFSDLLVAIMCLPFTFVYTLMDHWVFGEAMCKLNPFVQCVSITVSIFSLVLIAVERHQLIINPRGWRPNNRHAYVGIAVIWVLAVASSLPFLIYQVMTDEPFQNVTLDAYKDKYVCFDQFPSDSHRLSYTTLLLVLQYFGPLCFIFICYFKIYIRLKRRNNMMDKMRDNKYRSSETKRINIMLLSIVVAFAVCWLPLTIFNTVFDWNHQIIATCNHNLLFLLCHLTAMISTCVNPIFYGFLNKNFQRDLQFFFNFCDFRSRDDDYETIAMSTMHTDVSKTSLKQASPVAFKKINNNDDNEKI

AC50, active:
CCN(CC)C(=O)c1cc(S(=O)(=O)Cc2ccccc2)c(N2CCC(c3ccccc3)CC2)cc1N(CC)CCN(C)C 14.6 µM, CCCCCCCCCCCC[N+](C)(C)C 16 µM, O=c1[nH]sc2ccccc12 4.62 µM, CN(C)c1ccc(C(=C2C=CC(=[N+](C)C)C=C2)c2ccc(N(C)C)cc2)cc1 13.3 µM

What follows are compounds tested against Neuropeptide Y receptor type 2 (Homo sapiens) (UniProt P49146) (assay: NVS_GPCR_hNPY2: NovaScreen (NVS) G Protein-Coupled Receptor Assay for human Neuropeptide Receptor Y2 (NPY2) (AID 2283277)).
Summary of the method: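 Chemicals were first tested in duplicate at 25 uM, then actives in singleton concentration series to 50 uM. Tracer binding to SK-N-MC-derived protein measured cell-free after 1 h via filter scintillation; signal loss relative to DMSO.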

Chain of Neuropeptide Y receptor type 2 (Homo sapiens) (P49146 whole entry, looked up): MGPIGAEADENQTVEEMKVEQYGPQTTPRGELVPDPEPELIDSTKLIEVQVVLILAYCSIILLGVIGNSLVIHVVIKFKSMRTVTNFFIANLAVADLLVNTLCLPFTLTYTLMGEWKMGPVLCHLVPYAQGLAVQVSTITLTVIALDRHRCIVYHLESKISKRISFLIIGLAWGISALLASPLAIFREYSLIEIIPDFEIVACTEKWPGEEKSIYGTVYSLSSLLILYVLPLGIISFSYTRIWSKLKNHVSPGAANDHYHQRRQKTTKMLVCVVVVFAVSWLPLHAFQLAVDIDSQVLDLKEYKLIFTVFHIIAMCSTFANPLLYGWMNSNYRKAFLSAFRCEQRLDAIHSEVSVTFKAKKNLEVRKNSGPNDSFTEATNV

AC50, active:
CCOC(=O)O[C@H](C)OC(=O)c1ccc2c(c1)cc(C(=O)NC1CCN(C(C)C)CC1)n2Cc1cc(-c2ccc(Cl)s2)on1 0.0551 µM, CCCCCCCCCCCC[N+](C)(C)C 38.9 µM, COc1ccc2cc(S(=O)(=O)N[C@H](CC(=O)N[C@H](Cc3ccc(CN4[C@H](C)CCC[C@@H]4C)cc3)C(=O)N(C)C(C)C)c3ccc4c(c3)OCO4)ccc2c1 2.17 µM, CO[C@H]1/C=C/O[C@@]2(C)Oc3c(C)c(O)c4c(O)c(c(/C=N/N5CCN(C)CC5)c(O)c4c3C2=O)NC(=O)/C(C)=C\C=C\[C@H](C)[C@H](O)[C@@H](C)[C@@H](O)[C@@H](C)[C@H](OC(C)=O)[C@@H]1C 0.0867 µM, CN(C)C(=O)C1(N2CCCCC2)CCN(CC[C@@]2(c3ccc(Cl)c(Cl)c3)CN(C(=O)c3ccccc3)CCO2)CC1 8.65 µM, CN(C)c1ccc(C(=C2C=CC(=[N+](C)C)C=C2)c2ccc(N(C)C)cc2)cc1 16.6 µM, NCc1cccc(C2CCN(C(=O)c3ccc(C#Cc4ccccc4F)o3)CC2)c1 2.33 µM

outcome, inactive:
O=C(O)Cn1c(=O)n(Cc2ccc(Br)cc2F)c(=O)c2ccc(Cl)cc21, CCCCCCCCCCCO

The compounds below were run against human Neurokinin, NK2 Receptor, TACR2 (gene 6865) (UniProt P21452) (assay: NVS_GPCR_hNK2: NovaScreen (NVS) G Protein-Coupled Receptor Assay for human Neurokinin, NK2 Receptor (AID 2283278);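 also: actives reduce bound radioligand signal relative to DMSO baseline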).
Summary of the method: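 Test chemicals displace a radioligand from receptor prepared from CHO cells in a cell-free format, read after 4 hours by scintillation counting on filters. Screening starts at 25 uM in duplicate, and active chemicals then go to concentration series.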

Chain of human Neurokinin, NK2 Receptor, TACR2 (gene 6865) (P21452 whole entry, looked up): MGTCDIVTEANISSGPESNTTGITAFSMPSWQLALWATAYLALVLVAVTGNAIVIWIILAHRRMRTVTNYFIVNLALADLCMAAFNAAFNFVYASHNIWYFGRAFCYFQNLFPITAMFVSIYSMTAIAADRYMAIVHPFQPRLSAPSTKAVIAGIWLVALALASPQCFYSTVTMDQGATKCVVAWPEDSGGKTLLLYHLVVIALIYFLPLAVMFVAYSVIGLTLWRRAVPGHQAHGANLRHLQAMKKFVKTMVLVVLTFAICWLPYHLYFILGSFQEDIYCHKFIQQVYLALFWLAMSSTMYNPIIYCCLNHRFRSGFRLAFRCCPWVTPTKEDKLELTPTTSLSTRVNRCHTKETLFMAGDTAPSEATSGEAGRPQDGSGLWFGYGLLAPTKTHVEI

AC50, active:
CCOC(=O)O[C@H](C)OC(=O)c1ccc2c(c1)cc(C(=O)NC1CCN(C(C)C)CC1)n2Cc1cc(-c2ccc(Cl)s2)on1 3.38 µM, CCN(CC)C(=O)c1cc(S(=O)(=O)Cc2ccccc2)c(N2CCC(c3ccccc3)CC2)cc1N(CC)CCN(C)C 4.95 µM, CCCCCCCCCCCC[N+](C)(C)C 18.6 µM, O=c1[nH]sc2ccccc12 0.38 µM, CN(C[C@@H](CC[N+]12CCC(C3CCCCC3)(CC1)CC2)c1ccc(Cl)c(Cl)c1)C(=O)c1cc(C(F)(F)F)cc(C(F)(F)F)c1 0.0311 µM, Cc1cc(F)ccc1-c1cc(N2CC[C@@H](O)[C@H]2CO)ncc1N(C)C(=O)C(C)(C)c1cc(C(F)(F)F)cc(C(F)(F)F)c1 0.181 µM, CN(C)c1ccc(C(=C2C=CC(=[N+](C)C)C=C2)c2ccc(N(C)C)cc2)cc1 3.82 µM, NCc1cccc(C2CCN(C(=O)c3ccc(C#Cc4ccccc4F)o3)CC2)c1 2.9 µM, O=C1c2ccccc2C(=O)N1CCc1noc(-c2ccc(CN3CCCCCC3)s2)n1 12.3 µM, CCCCCCCCOC(=O)c1cc(O)c(O)c(O)c1 7.2 µM

outcome, inactive:
Cc1oc2c(NC(=O)c3c(Cl)cccc3Cl)cccc2c1C(C)(C)O, O=CCCCC=O, CCCOC(=O)c1cc(O)c(O)c(O)c1, COc1cc(C(=O)NC2CCN(C)CC2)ccc1Nc1ncc2c(n1)N(C1CCCC1)CC(F)(F)C(=O)N2C, CN(C)C(=O)C1(N2CCCCC2)CCN(CC[C@@]2(c3ccc(Cl)c(Cl)c3)CN(C(=O)c3ccccc3)CCO2)CC1, CC1(C)NC(=O)N(c2ccc([N+](=O)[O-])c(C(F)(F)F)c2)C1=O

Each compound was assayed against human Opioid Receptor Delta 1 (Opiate D1), OPRD1 (gene 4985) (UniProt P41143) (assay: NVS_GPCR_hOpiate_D1: NovaScreen (NVS) G Protein-Coupled Receptor Assay for human Opioid Receptor Delta 1 (Opiate D1) (AID 2283280)).
Summary of the method: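 Membrane preparations from CHO cells bearing the human receptor were incubated 1 h with test chemical, and bound radioligand was counted after filtration. Actives from 25 uM duplicate screening were retested in concentration-response.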

Chain of human Opioid Receptor Delta 1 (Opiate D1), OPRD1 (gene 4985) (P41143 whole entry, looked up): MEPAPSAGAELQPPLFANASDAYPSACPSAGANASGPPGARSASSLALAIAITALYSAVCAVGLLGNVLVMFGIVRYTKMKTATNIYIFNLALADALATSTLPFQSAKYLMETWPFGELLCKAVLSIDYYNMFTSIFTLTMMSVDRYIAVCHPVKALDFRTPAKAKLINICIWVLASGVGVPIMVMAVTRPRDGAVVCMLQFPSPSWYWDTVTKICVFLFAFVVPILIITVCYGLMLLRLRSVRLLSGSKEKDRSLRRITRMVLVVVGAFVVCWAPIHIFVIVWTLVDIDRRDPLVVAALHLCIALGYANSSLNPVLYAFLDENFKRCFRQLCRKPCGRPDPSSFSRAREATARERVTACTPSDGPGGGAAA

AC50, active:
CCOC(=O)O[C@H](C)OC(=O)c1ccc2c(c1)cc(C(=O)NC1CCN(C(C)C)CC1)n2Cc1cc(-c2ccc(Cl)s2)on1 3.36 µM, CCN(CC)C(=O)c1cc(S(=O)(=O)Cc2ccccc2)c(N2CCC(c3ccccc3)CC2)cc1N(CC)CCN(C)C 14.2 µM, CCN(Cc1cccnc1)C(=O)c1cccc(Cl)c1[C@]1(C)C(=O)N(Cc2ccc(OC)cc2OC)c2ccc(Cl)cc21 2.01 µM, Cc1cc(F)ccc1-c1cc(N2CC[C@@H](O)[C@H]2CO)ncc1N(C)C(=O)C(C)(C)c1cc(C(F)(F)F)cc(C(F)(F)F)c1 15.8 µM, CN(C)C(=O)C1(N2CCCCC2)CCN(CC[C@@]2(c3ccc(Cl)c(Cl)c3)CN(C(=O)c3ccccc3)CCO2)CC1 10.3 µM, CN(C)c1ccc(C(=C2C=CC(=[N+](C)C)C=C2)c2ccc(N(C)C)cc2)cc1 8.5 µM, NCc1cccc(C2CCN(C(=O)c3ccc(C#Cc4ccccc4F)o3)CC2)c1 10.2 µM, CCCCCCCCOC(=O)c1cc(O)c(O)c(O)c1 16.4 µM

outcome, inactive:
C[C@]12CC[C@@H]3c4ccc(O)cc4CC[C@H]3[C@@H]1CCC2=O, CC[C@H](NC(=O)c1cc(F)ccc1NS(=O)(=O)c1cccc2cccnc12)c1ccccc1, CC(C)(C)c1csc(-c2cc3cc(OCc4ccccc4CC(=O)O)ccc3o2)n1, CC/C(=C(/CC)c1ccc(O)cc1)c1ccc(O)cc1
